Molecules are shown by their SMILES. Where “and” joins values, the source holds several entries; their conditions need not be identical. Identical values can stand only once. Inconclusive results are not listed. A number with no mark means an inactive call. Calls of active or inactive are those of the source. Unless noted, calls follow the shape of the dose curve; as a rule, active = well fitted curve in the direction sought with a large enough effect; inconclusive = small, poorly fitted or top-dose-only effect, or another doubt; inactive = no such curve, though single readings can be large; an effect the other way counts as inactive or inconclusive.

Experiment [1] has as its target Cytochrome P450 2C9 (Homo sapiens) (UniProt P11712). Put plainly: Cytochrome P450 family 2 subfamily C member 9 (CYP2C9) small molecule antagonists: luciferase biochemical (cell-free) qHTS assay (AID 1645842; active = well fitted curve in the direction sought with a large enough effect in the repeat runs; an effect the other way counts as inactive or inconclusive; also: nearly all actives have a fitted effect of over 55% in size; as to activity change, negative = inhibition: series mostly up to about 57 µM). The method, boiled down:
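Luminescence, after 20 min with luciferin detection reagent, reflected CYP2C9 turnover during a 1 h NADPH-driven reaction at 37C. Enzyme-substrate mix contained 0.4% bovine serum albumin and was preincubated with compound 10 min at room temperature.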
(Quantitative high-throughput screening tests each substance at several concentrations.)

The nature of experiment [2]: Primary qHTS for inhibitors of nuclear receptor binding SET domain protein 2 (NSD2) in an isogenic RCH-ACV NSD2 p.E1099K mutant (9B) (AID 1645876). Also: nearly all actives have a fitted effect of over 70% in size.
A short description of experiment [3]: Primary qHTS for inhibitors of nuclear receptor binding SET domain protein 2 (NSD2) in an RCH-ACV wild type WT cells (2C) (AID 1645877). Also: nearly all actives have a fitted effect of over 70% in size.
% is scaled to controls: 0 for no effect and ±100 for the full control effect; potency is read from the fitted curve at half-maximal effect.

Cytochrome P450 2C9 (Homo sapiens), sequence (P11712 whole entry, looked up): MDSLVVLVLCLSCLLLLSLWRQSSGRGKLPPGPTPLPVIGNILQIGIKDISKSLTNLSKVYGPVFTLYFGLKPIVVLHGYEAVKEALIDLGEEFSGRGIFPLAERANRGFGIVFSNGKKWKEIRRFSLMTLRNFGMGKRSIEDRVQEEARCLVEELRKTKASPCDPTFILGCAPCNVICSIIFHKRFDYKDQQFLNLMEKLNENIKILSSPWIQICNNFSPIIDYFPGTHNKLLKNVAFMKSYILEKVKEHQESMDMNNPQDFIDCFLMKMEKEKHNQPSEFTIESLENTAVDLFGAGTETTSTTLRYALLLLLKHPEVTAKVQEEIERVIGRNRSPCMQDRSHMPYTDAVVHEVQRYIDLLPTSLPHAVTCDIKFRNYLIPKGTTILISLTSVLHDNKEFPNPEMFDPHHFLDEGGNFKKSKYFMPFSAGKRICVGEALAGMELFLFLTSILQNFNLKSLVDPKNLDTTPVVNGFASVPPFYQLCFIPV

For `O=C(Nc1ccc2[nH]nc(-c3ccncc3)c2c1)[C@@H]1CCN(CC(=O)N2CCN(c3ccc(-c4ncccn4)cc3)CC2)C1`, the Potency in experiment [1] was 6.74 µM (active) and 1.69 µM (active); in experiment [2], 9.16 µM (active) and 14.8 µM (active); in experiment [3], 10.3 µM (active) and 11.8 µM (active).
With `COCc1c(Cl)ccc2c1CC[C@H]2c1ncc[nH]1`, in experiment [1], the Potency is 21.3 µM (active). Moreover, the Potency result in experiment [2] and in experiment [3] was “inactive” in each case.
Consider `Cn1c(=O)c2c(ncn2Cc2ccc(C(C)(C)C)cc2)n(C)c1=O`, for which the figures for the Potency in experiment [1], in experiment [2] and in experiment [3] were 23.9 µM (active), 6.49 µM (active) and 7.28 µM (active), respectively.
For `NS(=O)(=O)c1ccc(N2CCN(CC[C@@H]3OCCc4ccccc43)CC2)cc1` the same measures were “inactive”, “inactive” and “inactive”.
For `C[C@@H](NC(=O)C(=O)c1c[nH]c2ccc([N+](=O)[O-])cc12)c1ccccc1` the same measures were “inactive”, “inactive” and “inactive”.
In the same order, the values of `CC(C)(C[C@@](O)(Cc1cc2ccncc2[nH]1)C(F)(F)F)c1cc(F)ccc1O` are 0.301 µM (active), 10.3 µM (active) and 0.163 µM (active).
Take `Cc1cc(F)ccc1[C@H]1C[C@@H](N2CCN3C(=O)CC[C@H]3C2)CCN1C(=O)N(C)[C@H](C)c1cc(C(F)(F)F)cc(C(F)(F)F)c1`: the Potency in experiment [1] was 10.7 µM (active); in experiment [2] it was 23 µM (active); in experiment [3] it was 14.5 µM (active).
As for `O=C(NCc1cccs1)c1cc2nc(-c3ccco3)cc(C(F)(F)Cl)n2n1`, the Potency in experiment [1] is 0.301 µM (active). In addition, the Potency result in experiment [2] and in experiment [3] was “inactive” throughout.
Turning to `Cc1ccccc1C(C(=O)NC1CCCCC1)N(C(=O)Cn1cnc2ccccc21)c1cccc(F)c1` (centres undefined), the values for the Potency in experiment [1], in experiment [2] and in experiment [3] were 16.9 µM (active), 12.9 µM (active) and 23 µM (active), respectively.
In the same order, the values of `Nc1nc2c(cnn2CCCc2ccc(O)cc2)c2nc(-c3ccco3)nn12` are 3.01 µM (active), “inactive” and “inactive”.
For `O=C1C(Cc2ccc(O)cc2)N2C(=O)CCN(C(=O)NCc3ccccc3)C2CN1Cc1cccc2ccccc12` (centres undefined) the same measures were 10.7 µM (active), 3.65 µM (active) and 5.15 µM (active).
For `CCC(=C(c1ccc(OCCN2CCCC2)cc1)c1ccc(OCCN2CCCC2)cc1)c1ccccc1`, the activity change, negative = inhibition in experiment [1] is 1.82% [at 11.5 µM]. Further, the Potency in experiment [2] and in experiment [3] was 3.65 µM (active) each time.
Turning to `COc1ccccc1N1CCN(CC[C@@](C)(C(=O)C2CCCCC2)c2ccccc2)CC1`, the Potency in experiment [1] is 8.49 µM (active); in experiment [2], 16.3 µM (active); in experiment [3], 18.3 µM (active).
In the same order, the values of `CN(C)C(=O)NC1(c2ccccc2)CCN(CCC[C@]2(c3ccc(Cl)c(Cl)c3)CCCN(C(=O)c3ccccc3)C2)CC1` are 21.3 µM (active), 3.25 µM (active) and 2.9 µM (active).
In the same order, the values of `O=C(NCCN1CCOCC1)c1cc2c(Oc3ccc(NC(=O)C4(C(=O)Nc5ccc(F)cc5)CC4)cc3)ccnc2[nH]1` are 12 µM (active), 23 µM (active) and 12.9 µM (active).
For `CCC(C)CNCC(=O)N1CCC2SC=CC2C1COc1cccc(C)c1` (centres undefined) the same measures were 12 µM (active), 23 µM (active) and 18.3 µM (active).
In the case of `O=C(NCC1(N2CCN(c3ccccc3)CC2)CCOCC1)c1cccnc1Sc1ccccc1`, the Potency in experiment [1] was 3.79 µM (active). For the same compound, the Potency entry in experiment [2] and in experiment [3] was “inactive” throughout.
On to `O=C(c1ccc(OC(F)F)c(C#Cc2ccccn2)c1)N1Cc2cccnc2C1`, for which the Potency entry in experiment [1], in experiment [2] and in experiment [3] was “inactive” in each case.
In the case of `O=C(Nc1ccc(-c2ccnc(Nc3ccc(N4CCOCC4)cc3)n2)cc1)C1CCCN1` (centres undefined), the figures for the Potency in experiment [1], in experiment [2] and in experiment [3] were 2.13 µM (active), 4.61 µM (active) and 4.11 µM (active), respectively.
For `Cc1cc(N2CCN(C(=O)Oc3ccc(-c4ccccc4)cn3)CC2)c2ccccc2n1` the same measures were 26.8 µM (active), 12.9 µM (active) and 12.9 µM (active).
In the same order, the values of `C[C@H](Oc1cc(-n2cnc3ccc(CN4CCN(C)CC4)cc32)sc1C(N)=O)c1ccccc1C(F)(F)F` are 6.74 µM (active), 1.15 µM (active) and 1.29 µM (active).
With `O=C(Nc1cccnc1)c1cc(-c2ccnc(F)c2)ccc1OCc1ccccc1`, the Potency in experiment [1] is 1.51 µM (active). Further, the Potency result in experiment [2] and in experiment [3] was “inactive” in each case.
With `Cc1cc(NC(=O)NCCN2CCC(O)(Cc3ccccc3)CC2)c2ccccc2n1`, the Potency result in experiment [1], in experiment [2] and in experiment [3] was “inactive” throughout.
On to `Cc1cc(N2CCOCC2)ccc1Nc1nc(NC2CCCCC2)c2[nH]cnc2n1`, for which the results for the Potency in experiment [1], in experiment [2] and in experiment [3] were 13.5 µM (active), 1.29 µM (active) and 8.33 µM (active), respectively.
For `COc1cc(CCc2cc(NC(=O)c3ccc(N4CC(C)NC(C)C4)cc3)n[nH]2)cc(OC)c1` (centres undefined) the same measures were “inactive”, 9.16 µM (active) and 10.3 µM (active).
For `CC(C)(C)c1ccc(-c2nc3c(N4CCN(Cc5ccc6nccnc6c5)CC4)cccc3[nH]2)cc1` the same measures were 2.13 µM (active), 9.16 µM (active) and 11.5 µM (active).
For `COC(=O)C(Cc1ccc(OCCn2c(=O)sc3cc(C(=O)c4ccccc4)ccc32)cc1)C(=O)OC` the same measures were 2.13 µM (active), “inactive” and “inactive”.
For the compound `COc1ccc(CNc2nc(N(CCO)CCO)nc3c2ncn3C(C)C)cc1`, the Potency is 3.79 µM (active) in experiment [1], 7.42 µM (active) in experiment [2] and 5.25 µM (active) in experiment [3].
